From PubChem BioAssay (NCATS)
Inconclusive results are not listed. The source made the active and inactive calls. Calls come from the whole dose curve; as a rule, active = well fitted cell-killing curve with a large enough effect; inconclusive = small, poorly fitted or top-dose-only effect, or effect the other way; inactive = flat fitted curve, though single readings scatter.

Key:
Assay in all cases: Primary qHTS to identify gynecologic anti-cancer compounds using libraries of approved drugs and bioactive compounds (AID 1345084); note: nearly all actives have a fitted effect of over 55% in size
CASKI = details: Gynecologic cancer cell panel viability, ATPlite luminescence, 48 h; series mostly up to 57.5 µM
Summary of the method: (§1)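 48 h compound exposure at 37 C, 5% CO2; five-point qHTS. ATPlite luminescence readout of cell ATP.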

Es-2 = details: Gynecologic cancer cell panel viability, ATPlite luminescence, 48 h; series mostly up to 57.5 µM
Summary of the method: as §1

HeLa = details: Gynecologic cancer cell panel viability, ATPlite luminescence, 48 h; series mostly up to 57.5 µM
Summary of the method: as §1

Hek293T = details: Gynecologic cancer cell panel viability, ATPlite luminescence, 48 h, control line for the selectivity index; series mostly up to 57.5 µM
Summary of the method: as §1

JEG-3 = details: Gynecologic cancer cell panel viability, ATPlite luminescence, 48 h; series mostly up to 57.5 µM
Summary of the method: as §1

OV90 = details: Gynecologic cancer cell panel viability, ATPlite luminescence, 48 h; series mostly up to 57.5 µM
Summary of the method: as §1

PA-1 = details: Gynecologic cancer cell panel viability, ATPlite luminescence, 48 h; series mostly up to 57.5 µM
Summary of the method: as §1

Tov-21-G = details: Gynecologic cancer cell panel viability, ATPlite luminescence, 48 h; series mostly up to 57.5 µM
Summary of the method: as §1

Tov112D = details: Gynecologic cancer cell panel viability, ATPlite luminescence, 48 h; series mostly up to 57.5 µM
Summary of the method: as §1

SKOV3 = details: Gynecologic cancer cell panel viability, ATPlite luminescence, 48 h; series mostly up to 57.5 µM
Summary of the method: as §1

Measured: Potency

Cc1c(N)cccc1C(F)(F)F
not listed: SKOV3
inactive: all other assays above

O=C(OCC(O)CO)c1ccccc1Nc1ccnc2c(C(F)(F)F)cccc12 (stereo not given)
not listed: SKOV3
inactive: all other assays above

Cc1cc(O)c2c(O)c3c(O)cccc3cc2c1
not listed: SKOV3
inactive: all other assays above

Cc1nc(C2CCCCC2)c(-c2ccc(S(N)(=O)=O)c(F)c2)o1
not listed: SKOV3
inactive: all other assays above

Cc1cc(=O)oc2cc(O[C@@H]3SC[C@@H](O)[C@H](O)[C@H]3O)ccc12
not listed: SKOV3
inactive: all other assays above

CC(=O)N(CC(O)CO)c1c(I)c(C(=O)NCCO)c(I)c(C(=O)NCC(O)CO)c1I (stereo not given)
not listed: SKOV3
inactive: all other assays above

CC(CCc1ccc2c(c1)OCO2)NN (stereo not given)
not listed: SKOV3
inactive: all other assays above

CC1CCCCN1CCCOC(=O)c1ccc(OC2CCCCC2)cc1 (stereo not given)
not listed: SKOV3
inactive: all other assays above

CCN(CC)CCN
not listed: OV90
inactive: all other assays above

CN1CCC(N(Cc2cccs2)c2ccccc2)CC1
not listed: OV90
inactive: all other assays above

O=C(O)c1ccccc1Nc1cc(Cl)ccc1C(=O)O
not listed: OV90
inactive: all other assays above

C[C@H]1NCc2cc(-c3ccc4c(=O)c(C(=O)O)cn(C5CC5)c4c3OC(F)F)ccc21
not listed: SKOV3
inactive: all other assays above

O=C1Nc2ccccc2C1(c1ccc(O)cc1)c1ccc(O)cc1
inactive: CASKI | Es-2 | HeLa | Hek293T | JEG-3 | PA-1

Cc1ccc(O)cc1
not listed: SKOV3
inactive: all other assays above

O=C(OCCN1CCOCC1)c1cccnc1Nc1cccc(C(F)(F)F)c1
not listed: OV90
inactive: all other assays above

Cn1cc(S(C)=O)c(=O)c2ccc(F)cc21 (stereo not given)
not listed: OV90
inactive: all other assays above

CCOC(=O)c1ccc(O)c(O)c1
not listed: PA-1 | SKOV3
inactive: all other assays above

Nc1ccc(C(=O)N2CC3CC(CN(Cc4ccccc4)C3)C2)cc1
not listed: OV90
inactive: all other assays above

CCCCN(CCN(CCCC)C(=O)N1CCOCC1)C(=O)N1CCOCC1
not listed: SKOV3
inactive: all other assays above

CCNC(=O)NCCCOc1cccc(CN2CCCCC2)c1
not listed: OV90
inactive: all other assays above

Cc1ccc(C(=O)Oc2ccc(C(O)CNC(C)(C)C)cc2OC(=O)c2ccc(C)cc2)cc1 (stereo not given)
not listed: OV90 | SKOV3
inactive: all other assays above

CCC(=O)Oc1ccc2c(c1)CC[C@@H]1[C@@H]2CC[C@@]2(C)[C@H]1C[C@@H](OC(=O)CC)[C@@H]2OC(=O)CC
not listed: OV90
inactive: all other assays above

Cc1nc2n(c(=O)c1CCN1CCC(C(=O)c3ccc(F)cc3)CC1)CCS2
not listed: OV90
inactive: all other assays above

CC(C)(c1ccc(O)cc1)c1ccc(O)cc1
not listed: OV90
inactive: all other assays above

C=CC[N+]1([C@H]2C[C@H]3[C@@H]4CC[C@H]5C[C@H](OC(C)=O)[C@@H](N6CCCCC6)C[C@]5(C)[C@H]4CC[C@]3(C)[C@H]2OC(=O)CC)CCCCC1
not listed: OV90
inactive: all other assays above
